Assay results from PubChem BioAssay (NCI).
Compounds without any hit were thinned out: in the full panel of roughly 79,000, 15% have a hit. A number with no mark means an inactive call. Activity calls are given as the source filed them. Cut-off read from the data, not from the text of the source: active = growth inhibition above about 70%; inactive = the rest.

Experiments:
[1] = NCI Yeast Anticancer Drug Screen. Data for the rad50 strain (AID 155);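 note: 0% = growth of vehicle-only cultures of the same strain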; conditions: S. cerevisiae rad50 strain growth inhibition; at 50.0 µM; stronger effect = higher value
Outline: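 Inhibition values express reduced yeast growth in compound-treated cultures relative to vehicle-treated controls.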

[2] = NCI Yeast Anticancer Drug Screen. Data for the mec2-1 strain (AID 157); conditions: S. cerevisiae mec2-1 strain, at 50.0 µM, stronger effect = higher value
Outline: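 Mutant yeast (mec2-1) grown with compound; growth inhibition relative to vehicle control reported.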

[3] = NCI Yeast Anticancer Drug Screen. Data for the sgs1 mgt1 strain (AID 161);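 note: 0% = growth of cultures given vehicle only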; conditions: S. cerevisiae sgs1 mgt1 strain, at 50.0 µM, stronger effect = higher value
Outline: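 Percent growth inhibition was derived by comparing compound-exposed mutant yeast with vehicle-exposed cultures. The strain carries alterations in DNA damage repair.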

[4] = NCI Yeast Anticancer Drug Screen. Data for the cln2 rad14 strain (AID 165);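 note: 0% = growth equal to vehicle treated cultures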; conditions: S. cerevisiae cln2 rad14 strain, at 50.0 µM, stronger effect = higher value
Outline: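 Readout is yeast growth inhibition versus vehicle-treated controls, using a strain with cln2 and rad14 alterations exposed to compound.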

[5] = NCI Yeast Anticancer Drug Screen. Data for the bub3 strain (AID 167); conditions: S. cerevisiae bub3 mutant strain, at 50.0 µM, stronger effect = higher value
Outline: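 Steps: expose the mutant yeast strain to compound; grow alongside vehicle-treated cultures; measure growth; express inhibition against the vehicle cultures.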

[6] = NCI Yeast Anticancer Drug Screen. Data for the mlh1 rad18 strain (AID 175); conditions: S. cerevisiae mlh1 rad18 strain growth inhibition; at 50.0 µM; stronger effect = higher value
Outline: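 Genetically defined yeast (DNA repair-deficient) exposed to compounds; growth inhibition determined relative to vehicle.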

`OC(CCN1CCC2CCC(C2)C1)(c1ccccc1)c1ccco1` (stereo not given) showed a growth inhibition [1] of 7.75%, a growth inhibition [2] of -3.15% and a growth inhibition [3] of -5.25%. It also gave a growth inhibition [4] of -15.6%, a growth inhibition [5] of -0.05% and a growth inhibition [6] of -4.75%.
For `O=C1CSC(/C(=C/c2ccccc2)c2nc3ccccc3[nH]2)=N1`, the growth inhibition [1] was 6.65%, the growth inhibition [2] was -1.75% and the growth inhibition [3] was 0.15%. For the same compound, the growth inhibition [4] was 16.2%, the growth inhibition [5] was -1.6% and the growth inhibition [6] was -0.25%.
`CCN=C1SCCCS1` gave a growth inhibition [1] of -8.8%, a growth inhibition [2] of -22.8% and a growth inhibition [3] of -13.4%. For the same compound, the growth inhibition [4] was -19.5%, the growth inhibition [5] was -15.9% and the growth inhibition [6] was -14.8%.
Work on `COc1ccc(C)c2c1CCCC2` yielded a growth inhibition [1] of -8.6%, a growth inhibition [2] of 9.75% and a growth inhibition [3] of -5.05%. For the same compound, the growth inhibition [4] was -60.2%, the growth inhibition [5] was -6.8% and the growth inhibition [6] was -14.5%.
In the case of `O=C1C2=C(Nc3cc([N+](=O)[O-])ccc3N2)OC1c1ccc(Cl)cc1Cl` (stereo not given), the growth inhibition [1] was -2.35%, the growth inhibition [2] was 23.4% and the growth inhibition [3] was 5.2%. It also gave a growth inhibition [4] of 10.7%, a growth inhibition [5] of -7% and a growth inhibition [6] of 13.2%.
`O/N=C1/C(=C/c2ccccc2)CCCC1C(NO)c1ccccc1` (stereo not given) showed a growth inhibition [1] of 27.9%, a growth inhibition [2] of 10.2% and a growth inhibition [3] of 27.2%. It also gave a growth inhibition [4] of 28.1%, a growth inhibition [5] of 17.1% and a growth inhibition [6] of 57.6%.
Work on `Oc1nc2nc[nH]n2c1N=Nc1ccccc1` yielded a growth inhibition [1] of -22.7%, a growth inhibition [2] of -12.9% and a growth inhibition [3] of -7.5%. It also gave a growth inhibition [4] of -12.5%, a growth inhibition [5] of 10.3% and a growth inhibition [6] of 6.9%.
Compound `O=C(O)c1ccc(O)c(Cl)c1` has a growth inhibition [1] of 14.2%, a growth inhibition [2] of 5.8% and a growth inhibition [3] of -7.85%. The growth inhibition [4] was -22.2%, the growth inhibition [5] was 9.25% and the growth inhibition [6] was 25.4%.
`Cc1ccc(CC(=O)N(C)C)c([N+](=O)[O-])c1` showed a growth inhibition [1] of -9.5%, a growth inhibition [2] of -7.15% and a growth inhibition [3] of -1%. It also gave a growth inhibition [4] of 0.95%, a growth inhibition [5] of -8.45% and a growth inhibition [6] of -25.1%.
In the case of `Cc1cc(=O)oc2c(C(=O)/C=C/N(C)C)c(O)ccc12`, the growth inhibition [1] was -29.9%, the growth inhibition [2] was 4.1% and the growth inhibition [3] was 7.85%. It also gave a growth inhibition [4] of 0.25%, a growth inhibition [5] of 9.95% and a growth inhibition [6] of 7.7%.
In the case of `OCC1CCCCCCC1`, the growth inhibition [1] was -4.25%, the growth inhibition [2] was -19.7% and the growth inhibition [3] was -3.15%. The growth inhibition [4] was 18.4%, the growth inhibition [5] was -3.65% and the growth inhibition [6] was -10.4%.
For `c1ccc2c(c1)ccc1c2c[n+](CCCCCCCC[n+]2cc3c4ccccc4ccc3c3ccccc32)c2ccccc12`, the growth inhibition [1] was 88.4% (active), the growth inhibition [2] was 92.2% (active) and the growth inhibition [3] was 87.5% (active). The growth inhibition [4] was 86.2% (active), the growth inhibition [5] was 83.2% (active) and the growth inhibition [6] was 90.5% (active).
Compound `CCCCC1(C(NC(=O)c2ccccc2Cl)c2ccncc2)C(=O)N(c2ccccc2)N(c2ccccc2)C1=O` (stereo not given) has a growth inhibition [1] of 33.8%, a growth inhibition [2] of 15.8% and a growth inhibition [3] of 9.15%. The growth inhibition [4] was 6.35%, the growth inhibition [5] was 33.5% and the growth inhibition [6] was 41.5%.
With `COc1ccc(C2SCC(=O)N2NC(=O)c2ccc(NC(C)=O)cc2)c(OC)c1` (stereo not given) the growth inhibition [1] was -27.7%, the growth inhibition [2] was -7.5% and the growth inhibition [3] was -23.2%. It also gave a growth inhibition [4] of 12.1%, a growth inhibition [5] of -22% and a growth inhibition [6] of -11.7%.
`CC(C)c1ccc(O)c(Cc2cc(C(C)C)cc(Cc3cc(C(C)C)ccc3O)c2O)c1` gave a growth inhibition [1] of -14.3%, a growth inhibition [2] of -3.2% and a growth inhibition [3] of -10.2%. It also gave a growth inhibition [4] of 4.6%, a growth inhibition [5] of 1.1% and a growth inhibition [6] of -3.25%.
Work on `N#Cc1cn(Cc2ccccc2)c2ccccc2c1=O` yielded a growth inhibition [1] of -0.3%, a growth inhibition [2] of -3.15% and a growth inhibition [3] of 3.95%. It also gave a growth inhibition [4] of 47.9%, a growth inhibition [5] of 7.3% and a growth inhibition [6] of 1.15%.
`CC(=O)c1sc2c(c1OC(=O)c1cccs1)c(=O)n(-c1ccccc1)c(=S)n2-c1ccccc1` gave a growth inhibition [1] of 22.2%, a growth inhibition [2] of -4.25% and a growth inhibition [3] of 10.3%. For the same compound, the growth inhibition [4] was -15.1%, the growth inhibition [5] was 23.4% and the growth inhibition [6] was 3.9%.
Work on `O=C(CCCCC(=O)Oc1ccc([N+](=O)[O-])cc1)Oc1ccc([N+](=O)[O-])cc1` yielded a growth inhibition [1] of 10.9%, a growth inhibition [2] of 3.25% and a growth inhibition [3] of 13.3%. The growth inhibition [4] was 32%, the growth inhibition [5] was 3.4% and the growth inhibition [6] was 33%.
In the case of `O=C(Nc1ccc(C(F)(F)F)cc1[N+](=O)[O-])C(=O)C1NC(=S)NC1=O` (stereo not given), the growth inhibition [1] was 30.6%, the growth inhibition [2] was 12.1% and the growth inhibition [3] was 24.9%. For the same compound, the growth inhibition [4] was 25.4%, the growth inhibition [5] was 7.35% and the growth inhibition [6] was 27.6%.
`CN(C)CCCNc1ncnc2nc[nH]c12` showed a growth inhibition [1] of -25.8%, a growth inhibition [2] of -43.7% and a growth inhibition [3] of -31.8%. The growth inhibition [4] was -19.8%, the growth inhibition [5] was -28.4% and the growth inhibition [6] was -0.15%.
